# In PubChem BioAssay (NCI):
# Compounds without any hit were thinned out: in the full panel of roughly 83,000, 20% have a hit.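 Percent growth is the endpoint: 0 to 100 indicates growth inhibition (40 means 60% inhibition), 0 means no net growth, and negative values indicate cell death.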 Unmarked numbers belong to inactive results. Calls of active or inactive are those of the source.
# System: NCI-H226 lung
# Assay: NCI-60 one-dose screen, 48 h (100 = growth as untreated, 0 = no growth, -100 = all killed)
# Conditions: 10 µM unless noted
# Protocol: Growth inhibition of the NCI-H226 human Non-Small Cell Lung tumor cell line is measured as a screen for anti-cancer activity. Cells are grown in 96 well plates and exposed to the test compound for 48 hours. Compounds are tested at a single concentration, which is 10^-5 M for most compounds. The reported endpoint is percent growth (GI% or GIPRCNT), where numbers from 0 - 100% represent growth inhibition, and numbers from -100% - 0 represent cell death. For example, a value of 40 represents 60% growth inhibition. A value of 0 means no net growth occurred over the course of the experiment. A value of -40 indicates 40% of cells at the beginning of the experiment died by the end of the experiment. A value of -100 means all cells are dead at the end of the experiment.
# NCI-60 Human Tumor Cell Lines Screen was performed using the standard one-dose NCI protocol, which is described in more detail at https://dtp.cancer.gov/discovery_development/nci-60/default.htm.
# Compounds with GIPRCNT values below 10 were considered active. Activity score was based on GIPRCNT using the following formula: […]
# Score is 0 for GIPRCNT values of 100 or above, 50 for GIPRCNT values of 0, and 100 for GIPRCNT values of -100.
row,Compound,growth
1,c1ccc(-c2c(-c3ccccc3)[n+](Cc3ccc4ccccc4c3)c(-c3ccccc3)n2Cc2ccc3ccccc3c2)cc1,-66.8% (active)
2,O=C1[C@H]2Cc3c([nH]c4ccccc34)[C@H](c3ccc(Cl)cc3)N2C(=O)CN1C1CCN(Cc2c(Cl)cccc2Cl)CC1,72.5%
3,O=c1c2ccccc2nc(COc2ccccc2)n1/N=C/C=C/c1ccccc1,98.1%
4,CN1CCN(c2ccc(C(=O)/C=C/c3ccc(Cl)c(C(F)(F)F)c3)cc2)CC1,86%
5,COc1ccc2c(C3=C(c4c[nH]c5ccccc45)C(=O)N(O)C3=O)coc2c1,74.9%
6,O=c1[nH]c2cc(Cl)ccc2n1C1CCN(c2ccc3nnc(Cl)n3n2)CC1,87.4%
7,CCOC(=O)C1=C(C)Nc2nnc(Nc3ccccc3)n2C1c1ccccc1 (stereo not given),86.7%
8,C#C[C@]1(O)CC[C@H]2[C@@H]3CC=C4c5sc(C6CC6)nc5CC[C@]4(C)[C@H]3CC[C@@]21C,94.6%
9,C#C[C@]1(O)CC[C@H]2[C@@H]3CC=C4c5sc(Nc6ccc(OC)nc6)nc5CC[C@]4(C)[C@H]3CC[C@@]21C,47.4%
10,CCCCCc1ccc(S(=O)(=O)N(C(C)=O)c2cccc(-c3csc(N(CCN4CCN(C)CC4)C(C)=O)n3)c2)cc1,85.3%
11,O=C1[C@H]2Cc3c([nH]c4ccccc34)[C@@H](c3ccc(Cl)cc3)N2C(=O)CN1C1CCN(Cc2c(Cl)cccc2Cl)CC1,81.6%
12,CN1CCN(c2nc(-c3cnc4ccccc4n3)cc3ccccc23)CC1,99.9%
13,C#C[C@]1(O)CC[C@H]2[C@@H]3CC=C4c5sc(Nc6ccncc6)nc5CC[C@]4(C)[C@H]3CC[C@@]21C,-4.76% (active)
14,CN(C)CCn1c2ccc(N)cc2c2nc3ccccc3nc21,34.3%
15,CC1(COc2ccc3ncc(C#Cc4cncc(C(=O)Nc5cc(C(C)(C)C)on5)c4)n3n2)COC1,18.8%
16,CCOC(=O)c1c(Nc2ccccc2)nn2c(-c3ccc(OC)c(OC)c3)ccnc12,54.9%
17,CCCC(=O)NC(c1cccnc1)c1cc(Cl)c2cccnc2c1O (stereo not given),48.9%
18,O=S(=O)(Nc1ccc(I)c(Cl)c1)c1ccc(-c2cnc(C3CC3)o2)cc1,41.9%
19,O=C(/C=C1\C=CN(CCCCO)c2ccccc21)n1ccc2ccccc21,86.4%
20,CN(C)c1ncc(/C=C2\SC(=S)N(Cc3ccccc3Cl)C2=O)s1,83.8%

row,Compound,growth
1,Cc1ccc(-c2nnc3sc(C4=Cc5ccccc5OC=C4)nn23)cc1,96.4%
2,Cc1csc(Nc2cccc(Nc3nc(C)cs3)c2)n1,85%
3,CC1(C)CC[C@]2(C(=O)N3CCCNCC3)CC[C@]3(C)C(=CC[C@@H]4[C@@]5(C)CCC(=O)C(C)(C)[C@@H]5CC[C@]43C)[C@H]2C1,103%
4,CCOC(=O)c1nn(-c2ccccc2)c(=O)c2c(N)c(C#N)c(-c3cccs3)cc12,60%
5,Cc1cn(-c2cc(NC(=O)c3cncc(C#Cc4cnc5ccc(O[C@H]6CCOC6)nn45)c3)cc(C(F)(F)F)c2)cn1,44.9%
6,CCC(CC)n1c(=O)c(SC2=NC3C(NN2)N(CC)C(=O)N3CC)c(C(=O)O)c2ccccc21 (stereo not given),36.1%
7,c1cncc(-c2cn3nc(-c4c[nH]c5ccccc45)sc3n2)c1,-48.5% (active)
8,COCCC[C@H]1O[C@@](O)([C@H](C)[C@@H]2CC(OC)C(O)/C=C(C)/C=C(C)/C=C(\C)C(OC3O[C@@H](C)[C@H](O)C(O)[C@@H]3O)C(C)/C=C(C)/C=C(OC)/C=C(\C)C(=O)O2)C(OC)C(O)[C@]1(C)O[C@H]1C[C@@H](O)[C@H](O[C@H]2C[C@](C)(O)[C@H](O)C(C)O2)C(C)O1 (stereo not given in full),38.2%
9,COc1ccc([C@H]2[C@H](O)C(=O)N2c2cc(OC)c(OC)c(OC)c2)cc1,19.5%
10,CCc1ccc(NC(=O)N[C@@H](Cc2cccc(F)c2)C(=O)N[C@@H]2C(=O)N3CCC[C@H]3C(=O)N3CCCC[C@H]3C(=O)N[C@@H](C)C(=O)N3C[C@H](C)C[C@H]3C(=O)O[C@H]2C)c(F)c1,-2.16% (active)
11,COc1cc(/C=N/Nc2ccnc3cc(Cl)ccc23)cc(OC)c1O,96.2%
12,CCN1C(=O)N(CC)C2SC(N/N=C/c3cccs3)=NC21 (stereo not given),36%
13,COc1cc(O)c2c(c1)/C=C/C[C@H](O)[C@H](O)C(=O)/C=C\C[C@H](C)OC2=O,40.6%
14,CCOC(=O)Nc1ccc(-c2nc(-c3cccc(O)c3)c(-c3ccnc(Br)c3)[nH]2)cc1,40.6%
15,COc1ccc(Cn2cc3c(c2-c2cc(OC)c(OC)c(OC)c2)CCCc2cnoc2-3)cc1,53.6%
16,CCn1c2ccc(/C=N/OCCCN(C)C)cc2c2cc(/C=N/OCCCN(C)C)ccc21,79.7%
17,CCCCCCCCNC(=O)c1ccc(Cn2c(CCCC)nc3c(N)nc4ccccc4c32)cc1,87.7%
18,CCCCCCNC(=O)Oc1ccc(/C(=C(\C)c2ccc(Cl)cc2)c2ccc(OCCN(C)C)cc2)cc1,101%
19,CS(=O)(=O)c1nccc(-c2c(-c3ccc(F)c(OCCc4ccc(F)cc4)c3)nc3sccn23)n1,78.1%
20,C#CCOc1ccccc1C(Nc1ccccc1)c1nnnn1C1CCCCC1 (stereo not given),107%
